ChEMBL document CHEMBL3988442, “University of Dundee, Small-Polar-MMV Screening Library” (2021)

biological target: AMP-activated protein kinase, AMPK (Homo sapiens) (UniProt P54646+O43741+P54619+Q9UGJ0+Q9Y478+Q13131+Q9UGI9); assay: AMP-dependent Kinase enzyme assay. An in vitro enzyme assay that detects ADP turnover that is directly proportional to AMPK activity. This uses naive AMPK that is activated during the assay with MK-8722; type: functional; set-up: scale not given: direction of the effect not stated beside the values; conditions: 30 µM

Structure (SMILES)	Percent Effect [%]
Cc1ccccc1Cn1cnc2oc(C)c(C(=O)O)c2c1=O	9.55
Cc1ccccc1S(=O)(=O)N[C@@H]1CC[C@@H](N2CCNC(=O)C2)[C@@H]1O	5.3
Cc1nn(C)c(C)c1C1CCCN1CC(=O)N(C)c1nccs1 (stereo not given)	10.2
COC1CCN(c2ccc(F)cc2CN(C)C(=O)c2cc[nH]n2)CC1	12.3
c1cc(N2CCC(CN3CCOCC3)CC2)c2sccc2n1	2.28
Cc1nnc(CN(Cc2ccco2)Cc2cccc3c2OCO3)n1C	-4.86
COc1cc(Cl)ccc1CNC(=O)N(C)C(C)CS(C)(=O)=O (stereo not given)	-1.65
CN1CCCC(CCC(=O)NCCc2nnc(N)s2)C1 (stereo not given)	-1.67
CC(=O)Nc1ccc(CN2C[C@H]3CC[C@@H]2CN(c2ncccn2)C3)cc1	13
CN(C)CCN(C)C(=O)c1cn(CC2CCCCC2)nn1	10.7
Cn1nccc1-c1cccc(CC2CCN(S(C)(=O)=O)C2)n1 (stereo not given)	8.3
COCc1ncc(CN2CCC3(CCNC(=O)CC3)CC2)cn1	0.0611
Cc1ccc(C(=O)NCc2ccnc(C3CCCOC3)n2)s1 (stereo not given)	7.88
CC(C)c1ccc(CC(=O)N2CCCC3(CN(C)C(=O)O3)C2)cc1 (stereo not given)	15
COc1ccc(CC2(CO)CCN(c3cc(N)ncn3)CC2)cc1	8.25
O=C(CCc1ccsc1)NCC1CCN(C2CC2)C1 (stereo not given)	-5.43
COc1ccc(O)c(C(=O)NCC2CCCN(C3CCOCC3)C2)c1 (stereo not given)	12.5
NC(=O)c1ccc(CNC(=O)NCc2cc[nH]n2)cc1	-5.62
CCOc1ccccc1C(C(=O)O)N(C)Cc1cc(C)[nH]n1 (stereo not given)	5.49
CCCc1nn(Cc2ccc(Br)s2)c(=O)o1	9.29

Structure (SMILES)	Percent Effect [%]
COc1cc2c(cc1CNCc1cccnc1-n1cccn1)OC(C)C2 (stereo not given)	5.16
O=C(c1nnn(-c2ccc(F)cc2)n1)N(CCO)Cc1ccccc1	3.9
COCCC1(C(=O)O)CCCN(C(=O)c2cnc3c(c2)CCCC3)C1 (stereo not given)	2.02
CC(OCC1CC1)C(=O)Nc1ccn(Cc2ccccc2)n1 (stereo not given)	2.88
CSc1nsc(NC(=O)N(C)Cc2ccc3c(c2)OCO3)n1	0.417
CN(C(=O)C1CCN(Cc2cnc3ccccn23)CC1)c1ccccc1	-0.957
CCC(NCCn1cccn1)C(=O)Nc1cc(C)on1 (stereo not given)	2.9
Cc1cc(NCCc2c(C)n[nH]c2C)nc(-c2cccnc2)n1	-4.66
CCNC(=O)[C@@H]1C[C@H](N)CN1C(=O)c1c[nH]c2ccccc12	6.06
FC(F)(F)c1ccnc(N2CCC(c3nccn3CC3CC3)CC2)n1	19.6
O=C(O)c1ccn(-c2cccc(NC(=O)c3ccccc3Cl)c2)n1	0.768
CC(C)Cn1nc(-c2ccc(C(=O)O)cc2)cc1-c1ccc(F)cc1	22.7
Cc1cc(N2CCC(n3cc(CN4CCSCC4)nn3)CC2)ccn1	2.21
COc1ccc(Cl)cc1-n1nc(C2CCCC2)nc1Cn1cnnn1	-6.62
Cc1nc2n(n1)CC(NCc1c(Cl)ccc3cccnc13)CC2 (stereo not given)	11.7
Cc1cnn(CCCNC(=O)NC(C)C(=O)Nc2ccccc2)c1 (stereo not given)	4.78
COCCN(C)Cc1cc(Cl)ccc1OCC(O)CN1CCCCCC1 (stereo not given)	-8.12
Cc1cnn(C2CN(c3nc(-c4ccncc4)nc4c3CCC4)C2)c1	4.55
Cc1cc(=O)n2nc(Oc3ccc(C#N)cc3Cl)sc2n1	-3.6
CC(OCC1CC1)C(=O)Nc1nccn1Cc1ccccc1 (stereo not given)	5.4
